Hits are enriched below; roughly 3.8% of the tested compounds scored in any of these assays.
NALP3 yeast inh: NALP3 inhibition in yeast; Yeast reconstituted NLRP3/ASC/caspase-1, beta-gal luminescence, 24 h; inhibition, % at 10 µM; actives 0.39% (n = 330,000);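 active = inhibition of 50% or more; inactive = inhibition below 50%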;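 also: plate controls were induced DMSO wells for no effect and uninduced yeast grown without galactose for full effect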
TIM10 inh: inhibits growth of TIM10 yeast strain; S. cerevisiae TIM10 strain growth, BacTiter-Glo luminescence, 24 h; inhibition, % at 10 µM; actives 1.4% (n = 330,000);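 active = inhibition of 40% or more at the single tested concentration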;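 also: wild-type TIM10 isogenic control strain grown at permissive 25 °C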
tim10-1 inh: tim10-1 yeast growth inhibition. S. cerevisiae tim10-1 ts strain growth, BacTiter-Glo, 24 h. inhibition, % at 20 µM. actives 2.2% (n = 330,000). AID 463190;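 active = inhibition of at least 40%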;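 also: mutant grown at 25 °C; 0% = DMSO wells with yeast and 100% = wells holding no yeast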
Yeast superoxide: yeast age-related superoxide inhibition as caloric restriction mimetic; S. cerevisiae aged cells, superoxide DHE fluorescence; stronger effect = lower value; superoxide response (% of plate mean), % at 10 µM; actives 0.18% (n = 330,000); AID 2690;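 active = superoxide response under a set limit, about three screen SD below normal, cut at about 65% in these data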;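 also: yeast aged for seven days with compound at 30 °C before DHE staining; 100% = average MFI of all compound-treated wells on the plate with controls excluded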
tim23-1 inh: inhibits growth of tim23-1 mutant yeast. actives 1.3% (n = 330,000). inhibition, % at 20 µM. S. cerevisiae tim23-1 growth, BacTiter-Glo luminescence, 24 h. AID 463212;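 active = growth inhibition of the mutant yeast at or above 50%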;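 also: temperature-sensitive mutant grown at 25 °C; plate controls were DMSO-treated mutant yeast for no effect and medium wells lacking yeast for full effect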
tim10-1 confirm: confirmation of tim10-1 mutant yeast growth inhibitors. shares compounds with tim10-1 inh. S. cerevisiae tim10-1 ts strain growth, BacTiter-Glo, 24 h. inhibition, % at 20 µM. actives 56% (n = 7,400). AID 463213;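 active = inhibition of yeast growth at or above a set limit in either of two repeat tests at 20 µM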;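 also: tim10-1 mutant grown at permissive 25 °C to find synthetic lethal compounds; 0% = DMSO yeast wells and 100% = medium wells without yeast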
TIM10 conf: TIM10 yeast growth inhibition, confirmed; S. cerevisiae tim10 strain growth, BacTiter-Glo luminescence, 24 h; shares compounds with TIM10 inh; AID 463215; actives 63% (n = 4,600); inhibition, % at 10 µM;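 active = inhibition of yeast growth at or above a set limit in either of two replicates at 10 µM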;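 also: this counterscreen used the strain with wild-type TIM10; 0% = yeast with DMSO and 100% = medium wells lacking yeast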
tim23-1 conf: tim23-1 yeast growth inhibition, confirmed; actives 83% (n = 4,400); S. cerevisiae tim23-1 growth, BacTiter-Glo luminescence, 24 h; AID 463218; shares compounds with tim23-1 inh; inhibition, % at 20 µM;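 active = inhibition above about 39% in either of two replicate wells at 20 µM, limit read from the data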;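 also: temperature-sensitive tim23-1 mutant grown at 25 °C; 0% = DMSO wells with yeast and 100% = medium wells without yeast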
* marks the source's active call; other numbers are inactive results; · = no result given.

SMILES | NALP3 yeast inh | TIM10 inh | tim10-1 inh | Yeast superoxide | tim23-1 inh | tim10-1 confirm | TIM10 conf | tim23-1 conf
Clc1cccc(Cl)c1/C=C/c1nc2ccccc2[nH]1 | 37.7 | 65.3* | 44.7* | 90.4 | 84.8* | 33.9* | 52.8* | 88.0*
COc1ccc(NC(=O)c2c(N)no[n+]2[O-])cc1 | 20.8 | 14.0 | 5.7 | 98.3 | 7.4 | · | · | ·
O=C(CSc1ccc(F)cc1)Nc1nnc(-c2ccco2)o1 | 1.7 | -6.1 | 9.7 | 88.5 | 5.6 | · | · | ·
CCCSc1ccc([C@H]2N[C@@](C)(C(=O)OC)[C@H]3C(=O)N(CC)C(=O)[C@@H]23)cc1 | 9.9 | 7.0 | 5.4 | 94.3 | 6.0 | · | · | ·
CCC1CCCCN1C(=O)COC(=O)COc1ccc(Br)cc1 (configuration not stated) | 10.8 | 8.0 | -0.9 | 104.4 | 27.3 | · | · | ·
Cc1ccc2nc(N3CCN(C=O)CC3)nc(-c3ccccc3)c2c1 | 34.3 | 28.7 | 43.1* | 100.7 | 59.9* | 9.8 | · | 42.5*
COC(=O)N1C(=O)[C@](CC(C)C)(c2ccccc2)N1C(=O)OC | · | · | · | 76.1 | · | · | · | ·
CCN(Cc1ccccc1)C(=O)c1oc2ccc(S(=O)(=O)N3CCOCC3)cc2c1C | 8.0 | 11.2 | 11.8 | 92.2 | 14.6 | · | · | ·
O=c1[nH]c(/C=C/c2ccccc2Cl)nc2ccccc12 | 21.5 | 24.3 | 23.9 | 94.2 | 14.5 | · | · | ·
CCc1ccc(NC(=O)CCS(=O)(=O)c2ccc(Br)cc2)cc1 | 17.4 | -3.4 | 18.0 | 118.0 | 14.7 | · | · | ·
Cc1occc1C(=O)N/N=C/c1ccc(-c2ccccc2)cc1 | 17.6 | 42.6* | 58.7* | 97.5 | 63.4* | 56.4* | 41.0* | 56.9*
COCCCNc1nc(-c2ccc(Cl)cc2)nc2ccccc12 | 25.9 | 27.2 | 45.6* | 104.1 | 58.8* | 33.7* | · | 54.0*
COc1ccccc1OCCN1CSC(=S)N(C)C1 | 38.3 | 53.2* | 41.6* | 113.7 | 71.6* | 31.4* | -18.1 | 60.0*
O=C1c2ccccc2C(Nc2ccc(Cl)cn2)N1Cc1ccccc1 (configuration not stated) | 18.5 | 42.2* | 43.9* | 97.6 | 55.6* | 28.7 | 45.9* | 54.0*
CC(CN1CCOCC1)OC(=O)c1ccc2c(c1)OCCO2 (configuration not stated) | 7.2 | 41.4* | 24.2 | 110.3 | 72.1* | · | 12.5 | 47.2*
O=C(Nc1ncc(Br)s1)C(Cc1ccccc1)n1cccc1 (configuration not stated) | -5.2 | 57.5* | 63.2* | 94.7 | 66.7* | 54.4* | 56.7* | 53.8*
CCCCCCCCNC(=O)/C(C#N)=C/c1ccc2c(c1)OCCO2 | 27.8 | 28.3 | 35.9 | 91.5 | 30.4 | · | · | ·
CN(Cc1ccc(F)cc1)C(=O)c1cc(COc2ccc(-n3cncn3)cc2)on1 | 12.6 | 40.8* | 52.6* | 102.1 | 59.4* | 37.5* | 34.8* | 43.2*
OCCCNc1nc(-c2ccc(Cl)cc2)nc2ccccc12 | 17.1 | 33.7 | 43.3* | 102.0 | 59.7* | 27.1 | · | 30.8
O=C(Nc1cccc(Cl)c1)c1cccnn1 | 20.0 | 7.2 | 28.0 | 79.0 | 20.0 | · | · | ·
COc1ccc(OC)c(NC(=O)CCCSc2ccccc2)c1 | 25.6 | 3.5 | 20.2 | 108.3 | 19.1 | · | · | ·
Cc1cccc(C(CC(=O)NCc2ccco2)c2ccccc2)c1O (configuration not stated) | -11.7 | 3.9 | -4.2 | 87.4 | 18.4 | · | · | ·
CC1=NN(C(=O)c2ccc(Cn3nc(C)c([N+](=O)[O-])c3C)cc2)C(O)(C(F)(F)F)C1 (configuration not stated) | 1.8 | 2.5 | 21.5 | 124.8 | 15.7 | · | · | ·
O=C(COC(=O)c1cc(-c2cccs2)nc2ccccc12)NC1CCS(=O)(=O)C1 (configuration not stated) | 3.8 | -6.1 | 4.8 | 116.5 | 7.6 | · | · | ·
COc1cccc(CCNC(=O)CCCC(=O)c2ccccc2)c1 | 9.3 | -0.8 | 23.2 | 118.2 | 15.8 | · | · | ·
O=C(ONC1=NCCCCC1)c1ccc(Cl)cc1 | 27.1 | 87.4* | 52.2* | 103.2 | 60.8* | 37.6* | 84.2* | 41.1*
Cc1ccc(-n2c(SCC(N)=O)nc3c(c2=O)C2(CCCC2)Cc2ccccc2-3)cc1 | 5.8 | 31.8 | 49.3* | 112.5 | 51.9* | 36.3* | · | 44.5*
Cc1c(NC(=O)c2ccc([N+](=O)[O-])o2)cccc1-c1nc2ncccc2o1 | 12.6 | 47.5* | 48.8* | 104.7 | 52.7* | 47.8* | 52.7* | 63.5*
